# Screening results as filed in PubChem.
# The list is not random: actives were taken first. Their share in the collection is about 4.6%.
# NLRP3 yeast inh – NALP3 inhibition in yeast. 330,000 compounds, 0.39% hits. AID 2825. Yeast reconstituted NLRP3/ASC/caspase-1, beta-gal luminescence, 24 h. inhibition, % at 10 µM;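 active means inhibition of 50% or more; inactive means inhibition below 50%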;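 further: plate controls were induced DMSO wells for no effect and uninduced yeast grown without galactose for full effect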
# tim10-1 inh – inhibits growth of tim10-1 mutant yeast; S. cerevisiae tim10-1 ts strain growth, BacTiter-Glo, 24 h; inhibition, % at 20 µM; 330,000 compounds, 2.2% hits;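 active means inhibition of at least 40%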;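 further: mutant grown at 25 °C; 0% = DMSO wells with yeast and 100% = wells holding no yeast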
# SKKanGAS inh – inhibitors of SKKanGAS S. pyogenes growth in kanamycin (SK-promoter or general growth effect); BacTiter-Glo, 6 h; inhibition, % at 7.5 µM; 300,000 compounds, 1.3% hits; AID 1662;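 active means mean replicate score, as percent of positive control median, at least 50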;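 further: strain carries kanamycin resistance gene driven by streptokinase promoter and grows in 40 µg/ml kanamycin; loss of luminescence reflects streptokinase promoter inhibition or plain growth inhibition; 0% = median of DMSO wells and 100% = positive control at its reference dose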
# TIM10 inh – inhibits growth of TIM10 yeast strain | S. cerevisiae TIM10 strain growth, BacTiter-Glo luminescence, 24 h | 330,000 compounds, 1.4% hits | inhibition, % at 10 µM | AID 463195;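 active means inhibition of 40% or more at the single tested concentration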;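 further: wild-type TIM10 isogenic control strain grown at permissive 25 °C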
# tim23-1 inh – tim23-1 yeast growth inhibition; inhibition, % at 20 µM; 330,000 compounds, 1.3% hits; S. cerevisiae tim23-1 growth, BacTiter-Glo luminescence, 24 h;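 active means growth inhibition of the mutant yeast at or above 50%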;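 further: temperature-sensitive mutant grown at 25 °C; plate controls were DMSO-treated mutant yeast for no effect and medium wells lacking yeast for full effect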
# tim10-1 confirm – tim10-1 yeast growth inhibition, confirmed | 7,400 compounds, 56% hits | inhibition, % at 20 µM | AID 463213 | shares compounds with tim10-1 inh | S. cerevisiae tim10-1 ts strain growth, BacTiter-Glo, 24 h;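 active means inhibition of yeast growth at or above a set limit in either of two repeat tests at 20 µM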;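 further: tim10-1 mutant grown at permissive 25 °C to find synthetic lethal compounds; 0% = DMSO yeast wells and 100% = medium wells without yeast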
# The depositor's hits bear a star; · = no result given.
SMILES,NLRP3 yeast inh,tim10-1 inh,SKKanGAS inh,TIM10 inh,tim23-1 inh,tim10-1 confirm
COc1ccc(-c2nc3ccccc3c(=O)n2CCOc2c(C)cccc2C)cc1,-10.3,8.8,4.5,9.5,6.1,·
O=C(C1CCOCC1)N1CCCC(N2CCN(c3cccc(C(F)(F)F)c3)CC2)C1 (configuration not stated),7.6,1.1,0.0,8.1,0.1,·
COc1ccc(C(=O)O/N=C(\N)c2ccc(Br)cc2)cc1,34.6,43.2*,0.8,39.0,31.1,53.1*
CN(C)c1ccc(C(CNC(=O)Cc2cccc3ccccc23)N(C)C)cc1 (configuration not stated),9.7,-6.5,4.7,1.3,0.5,·
CSc1nc(-c2ccc(C)cc2)nc(N)c1C#N,-8.6,-5.5,-5.7,9.6,9.2,·
CC1CN(C(=O)CCC(=O)NCc2ccc(Cl)cc2)c2ccccc2O1 (configuration not stated),16.2,12.0,-0.1,-1.8,16.4,·
C[C@H]1c2cccc(O)c2C(O)=C2C(=O)C3(O)C(O)=C(C(N)=O)C(=O)[C@@H](N(C)C)[C@@H]3[C@@H](O)[C@@H]21 (some centres not stated),15.9,6.4,·,-3.0,14.3,·
CCOC(=O)/C=C/C(=O)N1CCc2ccccc21,14.2,47.4*,-0.7,20.4,31.9,40.2*
COc1ccc(Nc2ncnc3c2cnn3Cc2ccccc2)cc1,10.7,46.3*,17.1,28.9,38.3,34.0*
CCc1ccc(OC(C)C(=O)Nc2ccc(S(=O)(=O)Nc3nccs3)cc2)cc1 (configuration not stated),19.8,8.7,9.9,2.0,26.6,·
O=C(/C=C/c1ccc(OC2CSC2)cc1)c1ccccc1,39.8,43.5*,7.9,22.6,26.4,33.3*
CCCNC(=O)c1ccc(N2CCC3(CC2)CC(c2ccccc2)=NO3)c(NC(=O)Cc2ccc(F)cc2)c1,15.8,18.2,32.6,4.5,22.1,·
CCC(C)(C)n1nnnc1CN(Cc1ccc(Cl)cc1)Cc1ccco1,-1.1,29.5,9.9,19.7,35.3,·
N/C(=N\S(=O)(=O)c1cc(C(F)(F)F)cc(C(F)(F)F)c1)c1ccc(Cl)cc1,14.9,45.8*,20.0,35.0,47.5,42.6*
CCOC(=O)N1CCN(C2=C(NS(=O)(=O)c3ccccc3)C(=O)c3ccccc3C2=O)CC1,15.3,54.6*,28.5,24.8,34.3,15.2
COc1cc(/C=C(\C#N)c2nc3c(s2)CCCC3)ccc1O,36.6,44.3*,43.6,31.0,34.5,11.8
O=C(Nc1ccc(C(=O)N2CCN(c3ccccc3)CC2)cc1)C1=CSCCO1,17.3,28.4,7.8,20.2,31.0,·
CCc1ccc(C(=O)Cn2ncc(Cl)c(Cl)c2=O)cc1,-13.3,5.1,-15.0,-1.0,-2.3,·
CCN(CC)c1ncn(Cc2c(Cl)cccc2Cl)c2ncnc1-2,11.2,41.8*,22.6,9.3,39.1,35.6*
Cc1ccc(OCC(=O)OCC(=O)c2ccccc2)cc1C,9.8,7.1,-3.6,9.3,12.0,·
CSCCC(NC(=O)c1ccco1)C(=O)N1CCN(C(c2ccccc2)c2ccccc2)CC1 (configuration not stated),29.4,-37.9,·,-21.4,-11.3,·
COc1ccccc1-n1cc2c([N+](=O)[O-])cc([N+](=O)[O-])cc2n1,18.3,49.3*,11.1,30.6,44.6,37.6*
CCCn1nnc(NC(=O)/C=C/c2ccccc2)n1,4.2,-10.2,-6.6,12.3,12.9,·
Cc1cc(C)c(S(=O)(=O)c2ccccc2)c(OC(=O)c2c(Cl)cc(Cl)cc2Cl)n1,8.3,41.5*,4.2,35.6,-15.1,35.5*
CC(C)c1ccc2[nH]c(O)c(N=NC(=S)NCCc3ccccc3)c2c1,13.3,25.4,42.8,16.8,0.9,·
SMILES,NLRP3 yeast inh,tim10-1 inh,SKKanGAS inh,TIM10 inh,tim23-1 inh,tim10-1 confirm
COc1cc2ccccc2cc1C(=O)N(CCN(C)C)c1nc2c(C)cccc2s1,12.7,55.9*,10.1,32.4,28.4,19.5
CC(C)N(C(=O)CSc1nc2ccccc2n1-c1ccccc1)C(C)C,2.6,45.4*,-12.1,28.0,32.9,28.0
CC(C)(C)CN1CCN(Cc2cccnc2)CC1CCO (configuration not stated),11.8,-29.8,14.0,-5.0,4.3,·
Cc1cc(/C=C2\Sc3ccccc3N2C)cc(C)[n+]1CC1CCCO1 (configuration not stated),10.8,57.1*,·,19.8,23.3,26.4
COC(=O)C1=C(C(=O)OC)[C@@H]2N(C)c3ccccc3[C@@]23C[C@@H](C(=O)OC)N(C(=O)c2cccs2)C3=N1,2.8,16.9,0.0,27.0,20.5,·
CCN(CC)C(=O)CSc1ncnc2sc(-c3ccccc3)cc12,13.6,45.9*,10.9,16.4,23.8,23.2
O=C(COc1ccccc1)Nc1ccc(S(=O)(=O)N2CCCC2)cc1,18.3,41.0*,-5.0,27.7,27.1,31.1
Cc1nn(-c2ccccc2)c(Cl)c1C1C(C#N)=C(N)Oc2c1c(C)nn2-c1ccccc1 (configuration not stated),6.7,47.0*,-3.2,-2.0,34.4,19.4
CCN(CC)S(=O)(=O)c1ccc(/C=C/C(=O)NC2CCCCC2)cc1,6.5,44.0*,7.7,20.2,31.8,28.1
COc1ccc(C)cc1S(=O)(=O)N1CCN(C/C=C/c2ccccc2)CC1,-29.4,-2.9,·,9.1,27.8,·
Cc1cc(C)c(NC(=O)COC(=O)/C=C/c2cccs2)c(C)c1,7.9,3.7,6.2,-19.0,-5.8,·
CCCn1c(-c2cccs2)nc2ccccc21,13.6,41.2*,1.2,14.9,37.7,0.3
CC(C)NC(=O)NC(=O)COc1ccc(Br)cc1Br,17.9,44.7*,-6.2,18.1,45.3,23.8
CC(=O)c1sc(-c2ccc(F)cc2)cc1NS(=O)(=O)c1ccccc1,1.8,-3.3,-10.1,-16.3,-3.7,·
COc1ccccc1NS(=O)(=O)c1cccc(C(=O)N/N=C/c2ccc([N+](=O)[O-])o2)c1,10.2,13.7,·,8.1,21.1,·
O=C(Nc1ccccc1F)c1ccc2c(c1)CCN2S(=O)(=O)c1ccccc1,0.8,40.5*,0.4,22.6,36.1,16.2
COc1ccc2c(c1)CCc1c(C(=O)N3CCCc4ccccc43)noc1-2,27.7,44.8*,-11.3,34.1,41.9,34.4*
Fc1ccccc1CNc1ccc(Cl)c(Cl)c1,18.5,61.3*,56.2*,13.5,30.2,68.9*
COc1cccc(OC)c1C(=O)Nc1cccc(C(C)=O)c1,9.4,15.8,0.7,-6.5,1.9,·
O=C(CSc1nnc(SCc2ccccc2)s1)NNC(=S)Nc1ccccc1,14.5,45.5*,1.7,38.0,33.2,27.7
COc1cc(C(=O)NNC(=O)CNC(=O)c2ccc(Br)o2)cc(OC)c1OC,11.6,0.6,-6.5,-5.2,-16.7,·
Cn1c(N=Nc2ccccc2)nc2ccccc21,23.3,15.4,47.3,26.2,32.1,·
